The values that follow come from PubChem BioAssay (NCATS).

Results filed as inconclusive are left out. A number with no mark means an inactive call. Calls of active or inactive are those of the source. Calls follow the shape of the dose curve; as a rule, active = well fitted curve in the direction sought with a large enough effect; inconclusive = small, poorly fitted or top-dose-only effect, or another doubt; inactive = no such curve, though single readings can be large; an effect the other way counts as inactive or inconclusive.

In experiment [1] the target is Rap guanine nucleotide exchange factor 3 (Homo sapiens) (UniProt O95398). The experiment is described as follows: Confirmatory qHTS for agonist of cAMP-regulated guanine nucleotide exchange factor 3 (EPAC1) (AID 1645881).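 Also: EPAC1 catalysed release of BODIPY-GDP from Rap1B seen as fluorescence loss; 100% = effect of cAMP agonist control; nearly all actives have a fitted effect of over 75% in size.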
Rap guanine nucleotide exchange factor 3 (Homo sapiens), sequence (O95398 whole entry, looked up): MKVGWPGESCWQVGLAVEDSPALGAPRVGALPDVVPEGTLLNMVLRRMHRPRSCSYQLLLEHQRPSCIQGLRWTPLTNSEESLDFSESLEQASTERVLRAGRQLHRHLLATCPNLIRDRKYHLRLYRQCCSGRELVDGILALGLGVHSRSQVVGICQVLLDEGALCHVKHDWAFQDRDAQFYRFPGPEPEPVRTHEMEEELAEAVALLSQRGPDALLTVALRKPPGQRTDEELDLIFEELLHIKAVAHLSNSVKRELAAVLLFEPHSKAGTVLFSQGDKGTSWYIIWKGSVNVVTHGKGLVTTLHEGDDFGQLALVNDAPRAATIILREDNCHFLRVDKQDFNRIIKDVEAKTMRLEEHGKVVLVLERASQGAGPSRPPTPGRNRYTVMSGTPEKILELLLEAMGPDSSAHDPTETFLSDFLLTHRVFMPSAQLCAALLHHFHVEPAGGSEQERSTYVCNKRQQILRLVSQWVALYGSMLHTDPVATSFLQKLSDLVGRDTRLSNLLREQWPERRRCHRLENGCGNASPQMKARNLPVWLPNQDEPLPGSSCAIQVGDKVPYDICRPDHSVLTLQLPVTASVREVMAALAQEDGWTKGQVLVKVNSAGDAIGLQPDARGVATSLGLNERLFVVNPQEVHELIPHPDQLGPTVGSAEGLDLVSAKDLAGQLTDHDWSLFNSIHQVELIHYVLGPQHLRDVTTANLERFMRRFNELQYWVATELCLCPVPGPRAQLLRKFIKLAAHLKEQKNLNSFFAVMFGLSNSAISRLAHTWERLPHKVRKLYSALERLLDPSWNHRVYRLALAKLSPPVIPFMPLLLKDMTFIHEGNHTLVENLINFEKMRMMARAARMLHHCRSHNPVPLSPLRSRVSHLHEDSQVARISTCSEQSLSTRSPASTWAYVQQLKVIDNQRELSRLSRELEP
The target in experiment [2] is Rap guanine nucleotide exchange factor 4 (Homo sapiens) (UniProt Q8WZA2). The experiment is described as follows: Confirmatory qHTS for agonist of cAMP-regulated guanine nucleotide exchange factor 4 (EPAC2) (AID 1645884).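 Also: nucleotide exchange releases bodipy-GDP from Rap1 and this lowers its fluorescence; % is scaled to controls: 0 for no effect and ±100 for the full control effect; nearly all actives have a fitted effect of over 65% in size.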 On the technique in general: qHTS replaces the single test concentration by a dilution series.
Rap guanine nucleotide exchange factor 4 (Homo sapiens), sequence (Q8WZA2 whole entry, looked up): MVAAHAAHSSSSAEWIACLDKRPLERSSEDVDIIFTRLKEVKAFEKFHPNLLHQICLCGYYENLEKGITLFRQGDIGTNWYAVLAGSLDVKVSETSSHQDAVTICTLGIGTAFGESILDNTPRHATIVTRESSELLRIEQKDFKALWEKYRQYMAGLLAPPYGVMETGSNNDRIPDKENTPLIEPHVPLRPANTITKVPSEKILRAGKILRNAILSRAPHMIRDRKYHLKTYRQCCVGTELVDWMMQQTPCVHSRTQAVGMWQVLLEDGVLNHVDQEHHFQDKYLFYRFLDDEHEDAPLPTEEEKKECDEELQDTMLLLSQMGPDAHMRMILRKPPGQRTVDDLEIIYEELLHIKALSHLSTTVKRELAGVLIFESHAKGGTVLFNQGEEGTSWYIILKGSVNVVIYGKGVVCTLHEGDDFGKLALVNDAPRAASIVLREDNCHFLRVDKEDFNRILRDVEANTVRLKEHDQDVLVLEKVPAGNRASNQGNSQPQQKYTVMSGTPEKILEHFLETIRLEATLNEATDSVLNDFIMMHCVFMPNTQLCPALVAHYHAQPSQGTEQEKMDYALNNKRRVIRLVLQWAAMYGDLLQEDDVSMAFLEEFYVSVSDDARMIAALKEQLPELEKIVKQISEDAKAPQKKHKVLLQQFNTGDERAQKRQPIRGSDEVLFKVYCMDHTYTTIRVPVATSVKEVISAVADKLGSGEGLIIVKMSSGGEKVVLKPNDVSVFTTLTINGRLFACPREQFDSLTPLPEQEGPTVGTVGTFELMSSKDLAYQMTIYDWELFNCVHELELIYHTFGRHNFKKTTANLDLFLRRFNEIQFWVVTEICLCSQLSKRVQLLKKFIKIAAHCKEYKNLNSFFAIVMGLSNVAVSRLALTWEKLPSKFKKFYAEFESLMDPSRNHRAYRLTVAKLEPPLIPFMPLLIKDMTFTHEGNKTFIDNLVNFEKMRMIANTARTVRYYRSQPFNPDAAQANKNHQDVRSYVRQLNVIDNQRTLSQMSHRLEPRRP
Experiment [3] has the same target. The experiment is described as follows: Confirmatory qHTS for antagonist of cAMP-regulated guanine nucleotide exchange factor 4 (EPAC2) (AID 1645885). Also: nearly all actives have a fitted effect of over 25% in size. Also: potency is read from the fitted curve at half-maximal effect. As to activity change, negative = inhibition: % is scaled to controls: 0 for no effect and ±100 for the full control effect.
The target of experiment [4] is Rap guanine nucleotide exchange factor 3 (Homo sapiens) (UniProt O95398). Kind of experiment: Counterscreen qHTS for antagonist of cAMP-regulated guanine nucleotide exchange factor 3 (EPAC1) (AID 1645888). Also: potency is read from the fitted curve at half-maximal effect.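 As to activity change, negative = inhibition: fluorescence loss as bound BODIPY-GDP is released from Rap1B; % of control where 0% means no effect.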 In a few lines:
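Rap1B–BODIPY-GDP (250 nM) with 50 uM GDP; compounds pin-transferred to 9.74 nM–152 uM final (activator) or from 7.32 nM upwards (inhibitor). Fluorescence Ex/Em 480/540 nm read at 5 and 30 min, then after adding cAMP or buffer, at room temperature.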

For the compound `CCOc1cc(CNCCSc2nnnn2C)ccc1OCc1ccc(Cl)cc1Cl`, the Potency entry in experiment [1] and in experiment [2] was “inactive” in each case. Moreover, the results for the Potency in experiment [3] and in experiment [4] were 4.26 µM (active) and 63.1 µM (active), respectively.

For `O=C1C(Cl)=C(NCCc2ccccc2)C(=O)c2ccccc21`, the Potency entry in experiment [1], in experiment [2], in experiment [3] and in experiment [4] was “inactive” in each case.

For `CS(=O)(=O)c1ccc(C(=O)NCCN2C(=O)S/C(=C\c3cccnc3)C2=O)cc1[N+](=O)[O-]`, the Potency entry in experiment [1] and in experiment [3] was “inactive” in each case. Further, in experiment [2], the activation was 1.36% [at 17.1 µM, percent relative to cAMP agonist control]. In addition, in experiment [4], the activity change, negative = inhibition is -27.7% [at 30.8 µM].

`CCOC(=O)c1cc2c(=O)n3ccccc3nc2n(Cc2ccco2)c1=NC(=O)c1c(F)cccc1Cl`: the Potency entry in experiment [1], in experiment [2], in experiment [3] and in experiment [4] was “inactive” in each case.

In the case of `COc1ccc(Cn2c(-c3ccc(C)cc3)nc3c(c(=O)c4ccccc4n3C)c2=O)cc1`, the Potency result in experiment [1] and in experiment [3] was “inactive” throughout. Besides, the activation in experiment [2] is -1.59% [at 17.1 µM, percent relative to cAMP agonist control]. Besides, in experiment [4], the activity change, negative = inhibition was -16.2% [at 30.8 µM].

Take `CCn1c(=O)c2sccc2n2c(CCCC(=O)N3CCN(c4cc(Cl)ccc4C)CC3)nnc12`: the Potency result in experiment [1], in experiment [2], in experiment [3] and in experiment [4] was “inactive” throughout.

For `COc1cc(O)c(C(C)=O)c2c1C=CC(C)(C)O2`, the Potency entry in experiment [1], in experiment [2], in experiment [3] and in experiment [4] was “inactive” each time.

For the compound `O=C(NC1(O)C(=O)c2ccccc2C1=O)c1ccc(C(F)(F)F)cc1`, the Potency result in experiment [1], in experiment [2], in experiment [3] and in experiment [4] was “inactive” throughout.

On to `CCc1nc2sc3ccccc3c(=O)c2c(=O)n1Cc1ccco1`, for which the Potency entry in experiment [1], in experiment [2] and in experiment [4] was “inactive” each time. For the same compound, in experiment [3], the Potency is 75.7 µM (active).

Regarding `Oc1cccc(C=Nc2cccc3ccccc23)c1O`, the Potency result in experiment [1], in experiment [2], in experiment [3] and in experiment [4] was “inactive” in each case.

As for `COc1ccc(Cl)cc1NC(=O)c1c(NCc2ccc(C)o2)sc2c1CCCCC2`, the Potency result in experiment [1], in experiment [2], in experiment [3] and in experiment [4] was “inactive” throughout.

Turning to `Cc1ccc(C)c(OC(C)C(=O)Nc2ccc(S(=O)(=O)Nc3nccs3)cc2)c1` (stereo not drawn), the Potency result in experiment [1], in experiment [2] and in experiment [4] was “inactive” each time. Further, the Potency in experiment [3] is 33.8 µM (active).

For the compound `COc1cc2c(cc1OC)C(COc1cc(C)cc(C)c1)N(C(C)=O)CC2` (stereo not drawn), the Potency result in experiment [1] and in experiment [3] was “inactive” throughout. Besides, the activation in experiment [2] was -1.36% [at 17.1 µM, percent relative to cAMP agonist control]. Besides, the activity change, negative = inhibition in experiment [4] is -10.1% [at 30.8 µM].

For `CCOc1cc(/C=C2/NC(=O)NC2=O)cc(Br)c1OCc1ccc(C(=O)O)cc1`, the Potency entry in experiment [1] and in experiment [3] was “inactive” in each case. For the same compound, the activation in experiment [2] was 4.12% [at 17.1 µM, percent relative to cAMP agonist control]. Moreover, the activity change, negative = inhibition in experiment [4] was -1.26% [at 30.8 µM].

Regarding `OC(CSc1ccccc1)CN1CCN(c2cccc(Cl)c2)CC1` (stereo not drawn), the Potency entry in experiment [1] and in experiment [3] was “inactive” throughout. For the same compound, the activation in experiment [2] is 5.38% [at 17.1 µM, percent relative to cAMP agonist control]. Also, the activity change, negative = inhibition in experiment [4] was 12.2% [at 30.8 µM].

As for `O=C(NCc1ccccc1)C(c1ccccc1)n1c(=O)c(-c2ccco2)nc2ccccc21` (stereo not drawn), the Potency entry in experiment [1] and in experiment [3] was “inactive” throughout. For the same compound, the activation in experiment [2] is 3.56% [at 17.1 µM, percent relative to cAMP agonist control]. In experiment [4], the activity change, negative = inhibition is 5.07% [at 30.8 µM].

On to `Cc1noc(C)c1COc1ccccc1C(=O)NC(C)c1ccc(Cl)cc1` (stereo not drawn), for which the Potency entry in experiment [1], in experiment [2] and in experiment [4] was “inactive” throughout. The Potency in experiment [3] is 33.8 µM (active).

Consider `Nc1ccc2c(c1)C(=O)C(=O)c1ccccc1-2`, for which the Potency result in experiment [1], in experiment [2], in experiment [3] and in experiment [4] was “inactive” throughout.

In the case of `CC1CC(C)CN(C(=O)c2ccc3c(c2)N(Cc2ccccc2)CCS3)C1` (stereo not drawn), the Potency entry in experiment [1] and in experiment [3] was “inactive” each time. For the same compound, the activation in experiment [2] was 14.1% [at 17.1 µM, percent relative to cAMP agonist control]. For the same compound, the activity change, negative = inhibition in experiment [4] was 1.99% [at 30.8 µM].

In the case of `O=C(Nc1c(-c2ccc3c(c2)OCO3)[nH][nH]c1=O)c1ccccc1`, the Potency result in experiment [1], in experiment [2], in experiment [3] and in experiment [4] was “inactive” each time.

Turning to `CCCN(CC(=O)Nc1ccccc1OC)C(=O)c1cccc(S(=O)(=O)Nc2ccc(OC)cc2)c1`, the Potency result in experiment [1], in experiment [2], in experiment [3] and in experiment [4] was “inactive” throughout.

In the case of `Cc1ccc(N=Cc2c(O)c3ccccc3n(C)c2=O)cc1`, the Potency entry in experiment [1], in experiment [2], in experiment [3] and in experiment [4] was “inactive” throughout.

Consider `CCc1nc2c(OCc3ccc(C(=O)OC)cc3)cccn2c1N(C)C(=O)c1ccc(C)cc1`, for which the Potency result in experiment [1], in experiment [2], in experiment [3] and in experiment [4] was “inactive” in each case.

Take `Cc1cc(C)nc(NS(=O)(=O)c2ccc(NC(=O)CN3C(=O)S/C(=C\c4ccccc4)C3=O)cc2)n1`: the Potency result in experiment [1], in experiment [2], in experiment [3] and in experiment [4] was “inactive” each time.

In the case of `O=C(Nc1cccc(F)c1)c1ccc(-c2cccnc2)c2ccoc12`, the Potency result in experiment [1], in experiment [2], in experiment [3] and in experiment [4] was “inactive” throughout.

For the compound `CCc1nc2c(OCc3ccc(OC)cc3)cccn2c1N(C)C(=O)c1ccc(OC)cc1`, the Potency entry in experiment [1], in experiment [2], in experiment [3] and in experiment [4] was “inactive” throughout.

For `CCOC(=O)c1c(C)oc2nc(C)nc(N(C)Cc3ccccc3)c12`, the Potency entry in experiment [1], in experiment [2] and in experiment [4] was “inactive” in each case. Further, in experiment [3], the outcome is “inactive [at 12.7 µM]”.
